Assay [1] can be described thus: qHTS profiling for inhibitors of Plasmodium falciparum proliferation (AID 504749).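 On activity, negative = inhibition: 0% = DMSO vehicle and full inhibition = artemisinin control.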 On all read-outs here: nearly all actives have a fitted effect of over 60% in size. Conditions: P. falciparum in erythrocytes, SYBR Green DNA, 72 h; for activity, negative = inhibition: at 28.7 µM (top of the series). In outline:
(§1)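 SYBR Green fluorescence (ex 485 nm, em 535 nm) reports parasite DNA after 72 h compound exposure of infected red cells at 0.3% parasitemia, 2.5% hematocrit; signal normalized to 0.29 uM artemisinin and vehicle wells.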

The test system of a further assay is 3D7. The assay is described as above. Conditions: P. falciparum in erythrocytes, SYBR Green DNA, 72 h; series mostly up to 28.7 µM. In outline:
as §1

Another assay deals with 7G8. The assay is described as above. Conditions: P. falciparum in erythrocytes, SYBR Green DNA, 72 h; series mostly up to 28.7 µM. In short, it runs like this:
as §1

The next assay relates to AA1029. Described as above. The conditions noted are these: P. falciparum in erythrocytes, SYBR Green DNA, 72 h; series mostly up to 28.7 µM. In short, it runs like this:
as §1

The test system of another assay is AS120. The assay is described as above. The conditions noted are these: P. falciparum in erythrocytes, SYBR Green DNA, 72 h; series mostly up to 28.7 µM. In short, it runs like this:
as §1

In another assay the test system is ATS189. The assay is described as above. The conditions noted are these: P. falciparum in erythrocytes, SYBR Green DNA, 72 h; series mostly up to 28.7 µM. In short, it runs like this:
as §1

For the next assay, the system named is ATS95. Described as above. Conditions: P. falciparum in erythrocytes, SYBR Green DNA, 72 h; series mostly up to 28.7 µM. In short, it runs like this: as §1
The subject of the next assay is C2A. Described as above. The conditions noted are these: P. falciparum in erythrocytes, SYBR Green DNA, 72 h; series mostly up to 28.7 µM. In outline:
as §1

For another assay, the system named is CP185. Described as above. Conditions: P. falciparum in erythrocytes, SYBR Green DNA, 72 h; series mostly up to 28.7 µM. In outline:
as §1

The next assay deals with CP191. The description is as above. Conditions: P. falciparum in erythrocytes, SYBR Green DNA, 72 h; series mostly up to 28.7 µM. In short, it runs like this: as §1
The subject of a further assay is CP192. Described as above. The conditions noted are these: P. falciparum in erythrocytes, SYBR Green DNA, 72 h; series mostly up to 28.7 µM. In short, it runs like this:
as §1

In another assay the test system is CP194. The description is as above. Conditions: P. falciparum in erythrocytes, SYBR Green DNA, 72 h; series mostly up to 28.7 µM. In outline:
as §1

For another assay, the system named is CP201. The assay is described as above. The conditions noted are these: P. falciparum in erythrocytes, SYBR Green DNA, 72 h; series mostly up to 28.7 µM. In outline: as §1
In the next assay the test system is CP211. The description is as above. Conditions: P. falciparum in erythrocytes, SYBR Green DNA, 72 h; series mostly up to 28.7 µM. In outline: as §1
The next assay concerns CP203. The description is as above. The conditions noted are these: P. falciparum in erythrocytes, SYBR Green DNA, 72 h; series mostly up to 28.7 µM. In outline: as §1

The record followed here is PubChem BioAssay (NCATS).

SMILES strings stand for the structures. Results filed as inconclusive are left out. Values without a mark were called inactive. Activity calls are given as the source filed them. The call rests on the fitted dose curve; in most records, active means well fitted inhibition curve with a large enough effect; inconclusive means small, poorly fitted or top-dose-only effect; inactive means flat fitted curve, though single readings scatter.
Potency means the concentration at half of the fitted maximal effect.

As for `CCCCCCCCCCCCCCCC(=O)OCC(COC(=O)CCCCCCCCCCCCCCC)OC(=O)CCCCCCCCCCCCCCC`, the activity, negative = inhibition in assay [1] (parasite line A) is -0.409%; in [1] (parasite line B), 9.45%. Further, the Potency entry in the assay with 3D7, in the assay with 7G8, with AA1029, in the assay with AS120, in the assay with ATS189 and in the assay on ATS95 was “inactive” in each case. The Potency entry in the assay with C2A, in the assay on CP185, in the assay on CP191, in the assay on CP192, in the assay on CP194 and in the assay on CP201 was “inactive” throughout. Further, the Potency result in the assay on CP211 was “inactive”.
As for `C#CCOc1ccc2c(C)cc(=O)oc2c1`, the activity, negative = inhibition was 3.33% in assay [1] (parasite line A) and 5.62% in assay [1] (parasite line B). Also, the Potency entry with 3D7, in the assay with 7G8, in the assay on AA1029, with AS120, in the assay on ATS189 and in the assay with ATS95 was “inactive” throughout. Also, the Potency entry in the assay with C2A, with CP185, with CP191, in the assay with CP192, with CP194 and with CP201 was “inactive” throughout. The Potency entry in the assay on CP211 is “inactive”.
In the case of `Nc1c(N=Nc2ccc(-c3ccc(N=Nc4cc(S(=O)(=O)O)c5ccccc5c4N)cc3)cc2)cc(S(=O)(=O)O)c2ccccc12`, the activity, negative = inhibition in assay [1] (parasite line A) was 6.43%; in assay [1] (parasite line B) it was -3.17%. Further, the Potency result with 3D7, in the assay on 7G8, in the assay with AA1029, in the assay with AS120, with ATS189 and in the assay on ATS95 was “inactive” throughout. The Potency result with C2A, in the assay with CP185, in the assay on CP191, in the assay on CP192, in the assay on CP194 and in the assay on CP201 was “inactive” each time. Also, the Potency result in the assay with CP211 was “inactive”.
For the molecule `IC(I)I`, the activity, negative = inhibition in assay [1] (parasite line A) was 0.888%; in assay [1] (parasite line B), 2.57%. The Potency entry in the assay with 3D7, in the assay with 7G8, in the assay on AA1029, in the assay with AS120, in the assay on ATS189 and with ATS95 was “inactive” throughout. Moreover, the Potency entry with C2A, in the assay on CP185, in the assay with CP191, with CP194, in the assay on CP201 and in the assay on CP211 was “inactive” throughout.
`COC(C(=O)C(O)C(C)O)C1Cc2cc3cc(OC4CC(OC5CC(O)C(O)C(C)O5)C(O)C(C)O4)c(C)c(O)c3c(O)c2C(=O)C1OC1CC(OC2CC(OC3CC(C)(O)C(O)C(C)O3)C(O)C(C)O2)C(O)C(C)O1` (stereo not given): the Potency was 158 nM (active) in [1] (parasite line A); 224 nM (active) in assay [1] (parasite line B); 282 nM (active) with 3D7; 70.8 nM (active) in the assay with 7G8; 141 nM (active) in the assay on AA1029; 112 nM (active) in the assay on AS120. Also, the Potency is 282 nM (active) in the assay on ATS189; 178 nM (active) in the assay on ATS95; 251 nM (active) in the assay with C2A; 251 nM (active) with CP185; 224 nM (active) in the assay with CP191; 3010 nM (active) in the assay on CP192. Besides, the Potency with CP194 is 3010 nM (active); in the assay on CP201 it was 2690 nM (active); in the assay on CP203, 3010 nM (active); with CP211, 2690 nM (active).
`COc1ccc2c3c1O[C@H]1C[C@@H](O)C=C[C@@]31CCN(C)C2`: the activity, negative = inhibition in [1] (parasite line A) is 7.86%; in assay [1] (parasite line B), -0.584%. The Potency entry in the assay with 3D7, in the assay on 7G8, with AA1029, in the assay with AS120, with ATS189 and with ATS95 was “inactive” each time. Besides, the Potency entry in the assay with C2A, with CP185, with CP191, with CP192, in the assay on CP194 and in the assay on CP201 was “inactive” throughout. For the same molecule, the Potency entry in the assay on CP211 is “inactive”.
As to `CC(NNC(=O)c1ccccc1)c1ccccc1` (stereo not given), the activity, negative = inhibition in assay [1] (parasite line A) is 2.16%; in [1] (parasite line B), 14.7%. In addition, the Potency result with 3D7, in the assay with 7G8, in the assay with AA1029, with AS120, in the assay on ATS189 and in the assay with ATS95 was “inactive” throughout. For the same molecule, the Potency result with C2A, in the assay with CP185, with CP191, in the assay with CP192, in the assay with CP194 and in the assay on CP201 was “inactive” each time. Further, the Potency entry with CP203 and with CP211 was “inactive” throughout.
As for `C[C@]12CCC(=O)C=C1CC[C@@H]1[C@@H]2[C@@H](O)C[C@@]2(C)[C@H]1CC[C@]2(O)C(=O)COP(=O)(O)O`, the activity, negative = inhibition in assay [1] (parasite line A) is 1.99%; in assay [1] (parasite line B), -7.41%. In addition, the Potency entry in the assay on 3D7, in the assay with 7G8, in the assay with AA1029, with AS120, in the assay with ATS189 and in the assay with ATS95 was “inactive” throughout. In addition, the Potency entry in the assay with C2A, in the assay on CP185, with CP191, with CP192, with CP194 and with CP201 was “inactive” throughout. Further, the Potency result in the assay on CP203 and in the assay on CP211 was “inactive” in each case.
Take `O=C(O)CN(CCN(CC(=O)O)CC(=O)O)CC(=O)O`: the figures for the activity, negative = inhibition in assay [1] (parasite line A) and in assay [1] (parasite line B) were -1.94% and 14.3%, respectively. In addition, the Potency entry with 3D7, with 7G8, in the assay with AA1029, with AS120, in the assay with ATS189 and with ATS95 was “inactive” in each case. Besides, the Potency result in the assay on C2A, with CP185, with CP191, with CP192, in the assay with CP194 and in the assay on CP201 was “inactive” throughout. Moreover, the Potency result in the assay on CP203 and in the assay on CP211 was “inactive” throughout.
For the molecule `CCOC(C)=O`, the activity, negative = inhibition in assay [1] (parasite line A) was 0.182%; in assay [1] (parasite line B) it was 7.53%. The Potency entry with 3D7, in the assay on 7G8, with AA1029, in the assay with AS120, in the assay with ATS189 and in the assay with ATS95 was “inactive” throughout. Further, the Potency result in the assay on C2A, in the assay on CP185, in the assay on CP191, in the assay on CP192, with CP194 and in the assay on CP201 was “inactive” throughout. The Potency result in the assay with CP203 and in the assay on CP211 was “inactive” throughout.
Regarding `CO[C@H]1C[C@@H]2CC[C@@H](C)[C@@](O)(O2)C(=O)C(=O)N2CCCC[C@H]2C(=O)O[C@H]([C@H](C)C[C@@H]2CC[C@@H](OCCO)[C@H](OC)C2)CC(=O)[C@H](C)/C=C(\C)[C@@H](O)[C@@H](OC)C(=O)[C@H](C)C[C@H](C)/C=C/C=C/C=C/1C`, the Potency in assay [1] (parasite line A) was 2240 nM (active); in [1] (parasite line B), 1120 nM (active); with 3D7, 1780 nM (active); in the assay with 7G8, 1120 nM (active); in the assay with AA1029 it was 1410 nM (active); with AS120, 1120 nM (active). The Potency is 1260 nM (active) in the assay on ATS189; 2000 nM (active) in the assay on ATS95; 3160 nM (active) with C2A; 3160 nM (active) in the assay on CP185; 1120 nM (active) with CP191; 4780 nM (active) in the assay on CP192. Further, the Potency in the assay with CP194 is 1690 nM (active); in the assay with CP201 it was 6010 nM (active); in the assay with CP203, 1900 nM (active); in the assay with CP211, 4260 nM (active).
